The whole screen tested about 420,000 compounds, of which about 64,000 (15%) were called active. Roughly 27% stayed inconclusive and do not appear here. The call rests on the fitted dose curve; in most records, active means well fitted inhibition curve with a large enough effect; inconclusive means small, poorly fitted or top-dose-only effect; inactive means flat fitted curve, though single readings scatter. The list is a sample of the results.
Test: qHTS for Inhibitors of human tyrosyl-DNA phosphodiesterase 1 (TDP1): qHTS in cells in absence of CPT; further: nearly all actives have a fitted effect of over 55% in size
Details: DT40 Tdp1-/- hTDP1 cells, no CPT, ATP luminescence, 48 h; activity change, negative = growth inhibition: at 46.2 µM (top of the series)
In short: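 Chicken DT40 Tdp1-/- cells complemented with human TDP1, screened without camptothecin (DMSO vehicle only), 400 cells/well. Compounds pin-transferred, cells incubated at 37 °C for at least 48 hr. Growth read as ATP-dependent luminescence (CellTiter-Glo, 30 min at RT).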
On the % scale 0 is the no-effect control and ±100 the full control effect; potency means the concentration at half of the fitted maximal effect.

Compound | Potency | activity change, negative = growth inhibition
COc1cccc(-c2nc(CS(=O)(=O)CC(=O)NCCc3ccc(OC)c(OC)c3)c(C)o2)c1 | – | -28.5% (inactive)
O=C(NCc1ccccc1Cl)C1CCN(S(=O)(=O)N2CCOCC2)CC1 | – | -4.3% (inactive)
CCC1(C)Cc2c(sc3nc(SC)[nH]c(=O)c23)CO1 (stereo not drawn) | – | -2.82% (inactive)
COC(=O)C1=CO[C@@H](O[C@@H]2O[C@H](CO)[C@@H](O)[C@H](O)[C@H]2O)C2C1C[C@H](O)[C@@H]2C (stereo partly drawn) | – | -10.1% (inactive)
Cc1cc(=O)oc2cc(OCC(=O)Nc3nnc(C4CC4)s3)ccc12 | – | -15.1% (inactive)
O=C(Nc1ccc(CSc2ccccc2)cc1)c1ccc(CN2CCOCC2)cc1 | – | 1.03% (inactive)
CC(=O)c1cccc(Nc2ccc3cc(S(=O)(=O)N4CCC(C)CC4)ccc3n2)c1 | 16.4 µM (active) | –
Cc1cc(Br)ccc1NC(=S)NC1CCCC1 | – | -20.4% (inactive)
O=C(Nc1ccc(CN2CCOCC2)cc1)c1cc(Cl)ccc1Cl | – | -0.347% (inactive)
Cn1c(CCN2CCCCCC2)nc2cc(NC(=O)Nc3ccccc3)ccc21 | 23.1 µM (active) | –
Cc1ccc(N2C(=O)CC(Nc3cccc4ccccc34)C2=O)cc1 (stereo not drawn) | – | -2.47% (inactive)
O=C(CS(=O)(=O)c1ccc(C(F)(F)F)cn1)NNC(=O)c1ccccc1 | – | -7.84% (inactive)
Cc1csc(/N=C/N(C)C)c1C#N | – | -18% (inactive)
COC(=O)C(C)Oc1ccc2c(-c3cccc([N+](=O)[O-])c3)cc(=O)oc2c1 (stereo not drawn) | – | -6.62% (inactive)
CCCCC(CCCC)c1ccc(C=Nc2ccc(/C=C/c3ccnc4ccccc34)cc2)cc1 | 11.2 µM (active) | –
Cc1cc(C)n(-c2cc(Oc3ccccc3)ncn2)n1 | – | -2.2% (inactive)
Cc1cc(C(=O)CSc2nc(N)cc(=O)[nH]2)c(C)n1-c1cccc(F)c1 | 4.61 µM (active) | –
CCC(Sc1nnc(-c2ccc(OC)cc2)c(-c2ccc(OC)cc2)n1)C(=O)NC1CCCCC1 (stereo not drawn) | 13 µM (active) | –
CC(NC(=O)c1ccco1)C(=O)Nc1nc(-c2ccccn2)cs1 (stereo not drawn) | 5.8 µM (active) | –
O=S(=O)(Nc1ccccc1Br)c1cccs1 | – | -16.7% (inactive)
Cc1ccc(C2Nc3ccccc3C(=O)N2CCN2CCNC2=O)cc1 (stereo not drawn) | – | -10.8% (inactive)
CSc1ncnc2c1ncn2CC(=O)C1CCC2C3CCC4=CC(=O)CCC4(C)C3CCC12C (stereo not drawn) | 5.8 µM (active) | –

Compound | Potency | activity change, negative = growth inhibition
Cc1ccc(N2CCN(C3=NC(=O)/C(=C\c4cccs4)S3)CC2)cc1 | – | -22.3% (inactive)
O=C(COC(=O)c1cc[n+]([O-])cc1)Nc1ccc(Cl)c(C(F)(F)F)c1 | – | -20.8% (inactive)
CCCCc1nn2c(=O)cc(COC(=O)c3ccc(NC(=O)c4ccccc4C)cc3)nc2s1 | 14.6 µM (active) | –
C=CCN(CC=C)C(=O)COC(=O)c1n[nH]c2ccccc12 | – | 2.16% (inactive)
O=[N+]([O-])c1ccccc1/C=C/CN1CCC(O)CC1 | – | 10.5% (inactive)
COc1ccc(NC(=S)NCCN2CCC(C)CC2)cc1 | – | 18.1% (inactive)
CC(=O)NS(=O)(=O)c1ccc(N/C(N)=N/c2nc(C)cc(C)n2)cc1 | – | 4.16% (inactive)
Cc1c(C(=O)NCCN(C)C)oc2ccc(S(=O)(=O)N3CCCC3)cc12 | – | -8.67% (inactive)
COc1cc(NS(=O)(=O)c2ccc(NC(=O)c3ccc(S(=O)(=O)N4CCCCC4)cc3)cc2)ncn1 | – | -8.32% (inactive)
CN(C)c1cc[n+](Cc2ccccc2)cc1 | 0.411 µM (active) | –
COc1cccc(C2C(C(=O)Nc3ccc(C)cc3C)=C(C)Nc3c(C(=O)Nc4ccccc4)cnn32)c1 (stereo not drawn) | – | -24% (inactive)
O=C(CSc1nn(-c2ccc(F)cc2)c(=S)s1)NC1CCS(=O)(=O)C1 (stereo not drawn) | – | -16.7% (inactive)
O=C(CNC(=O)c1ccccc1Br)NCCSc1ccc(Br)cc1 | 18.4 µM (active) | –
CCCOC(=O)c1c(NC(=O)c2cc3nc(-c4ccc(OC)cc4)cc(C(F)(F)F)n3n2)sc2c1CCCC2 | – | -3.89% (inactive)
CCN(C(=O)COC(=O)CCC(=O)c1cccs1)C1CCCCC1 | – | -9.9% (inactive)
COc1ccc(Cc2cc(-c3ccc(F)cc3)n[nH]c2=O)cc1 | 13 µM (active) | –
COc1ccc(CNC(=O)C2=Cc3cccc(OC)c3OC2)cc1OC | – | -19.7% (inactive)
Cc1n[nH]c(=O)c2c(NC(=O)COC(=O)c3ncc(Cl)c(Cl)c3Cl)oc(C)c12 | – | 6.05% (inactive)
Cc1ccc(C)c(NC(=O)c2ccc3nccnc3c2)c1 | – | -24.9% (inactive)
Cc1c(CN2CCCC(C(=O)c3cccc(Cl)c3)C2)c(=O)n(-c2ccccc2)n1C (stereo not drawn) | – | -10.5% (inactive)
CCOc1ccc2[nH]c3nc(SCC(=O)NC4CCCC4)nnc3c2c1 | 6.51 µM (active) | –
CCOC(=O)CN(C(=O)CN1CCOCC1)c1ccc(Br)cc1 | – | -10.1% (inactive)

Compound | Potency | activity change, negative = growth inhibition
CCOC(=O)Cc1ncccc1C(=O)Nc1ccc(OC)cc1 | – | -8.44% (inactive)
O=C(Nc1ccc2c(c1)OCO2)c1cc(-c2cccc(Cl)c2)on1 | – | -24% (inactive)
CCC(=O)Nc1ccc(-c2ccc(N3CCCCC3)nn2)cc1 | – | -24.9% (inactive)
O=c1cc(CO)oc(CN2CCC(Cc3ccccc3)CC2)c1O | – | -7.09% (inactive)
CC(C)CC(=O)c1c[nH]c(C(=O)NCc2ccccc2)c1 | – | -0.735% (inactive)
Cc1occc1C(=O)NNC(=S)NCC(C)C | – | -1.82% (inactive)
Cc1ccc2c(c1)-c1c(cnn1CC(=O)Nc1ccccc1C#N)CO2 | – | -29.7% (inactive)
N#C/C(=C1/CCCN1)c1ccccn1 | – | 4.88% (inactive)
Cc1ccc(S(=O)(=O)/N=C(/NC(=S)Nc2c(C)n(C)n(-c3ccccc3)c2=O)c2ccccc2)cc1 | – | 14.8% (inactive)
CCC(CC)c1nnc(NS(=O)(=O)Cc2ccccc2)s1 | – | -0.792% (inactive)
O=C1C(=O)N(c2ccccc2)C(c2ccccc2)C1c1ccccc1 (stereo not drawn) | – | 10.2% (inactive)
O=[N+]([O-])c1ccc(N2CCN(c3ccc(F)cc3)CC2)cn1 | – | -4.53% (inactive)
O=C(COC(=O)c1ccc(O)cc1O)NC(=O)c1ccccc1 | – | -21.6% (inactive)
O=C(NCCCn1ccnc1)C1CCCN(S(=O)(=O)c2cc(Cl)ccc2Cl)C1 (stereo not drawn) | – | -24.2% (inactive)
Cc1cc([N+](=O)[O-])ccc1NC(=O)c1ccc(NC(=O)C(C)C)cc1 | 18.4 µM (active) | –
Cc1cc(C)c2c(c1)cc(C)c1nnc(SCC(=O)Nc3cc(C)on3)n12 | 11.6 µM (active) | –
O=c1cc(CO)oc(C(Nc2cccc(C(F)(F)F)c2)c2ccccn2)c1O (stereo not drawn) | – | -7.37% (inactive)
CCCC(=O)Nc1ccc2c(c1)nc1n2CCSC1 | – | -2.08% (inactive)
COc1ccc(S(=O)(=O)N2CCN(C(=O)NC3CCCCC3)CC2)cc1 | – | -16.4% (inactive)
COC(=O)C1=C(C)NC(=O)CC1c1ccccc1OC (stereo not drawn) | – | -10.2% (inactive)
CSc1ncc(C(=O)NCCCc2ccccc2)c(C)n1 | – | -19.9% (inactive)
Cc1nc2cnc(Nc3ccccc3)nc2n(Cc2ccc(F)cc2)c1=O | – | -2.88% (inactive)

Compound | Potency | activity change, negative = growth inhibition
CCc1c(C)n([O-])c2c([n+]1=O)CCCCC2 | – | 4.34% (inactive)
O=C(COc1ccc(Cl)cc1)Nc1ccc2c(c1)OCO2 | – | -21.7% (inactive)
O=C(CCS(=O)(=O)Cc1ccccc1)Nc1ccc2c(c1)OCCO2 | – | -0.997% (inactive)
CN1CCN(c2ccccc2NC(=O)COc2ccc(C3CCCCC3)cc2)CC1 | 16.4 µM (active) | –
CSc1ccccc1NC(=O)C(C)N1C(=O)c2ccccc2S1(=O)=O (stereo not drawn) | – | -7.02% (inactive)
O=C1c2ccccc2-c2ccccc2NC1O (stereo not drawn) | – | 11% (inactive)
O=C(Cc1ccc(Br)cc1)NCCc1ccccc1 | – | -19.9% (inactive)
Nn1cnnc1N/N=C/c1cc([N+](=O)[O-])c(Cl)cc1Cl | – | 2.17% (inactive)
Cc1ccc(CN(C(=O)c2ccccc2[N+](=O)[O-])c2ccccn2)cc1 | 11.6 µM (active) | –
COc1cccc(-n2cc3c(c2-c2ccccc2)c(=O)n(C)c(=O)n3C)c1 | 11.6 µM (active) | –
O=S(=O)(c1ccccc1)c1nc(-c2ccccc2F)oc1NCc1cccnc1 | – | 5.86% (inactive)
CC(C)CNC(=O)C(=O)NCc1ccccc1 | – | 0.828% (inactive)
CCOC(=O)CSc1nccc(N(C)C)c1C#N | – | 1.31% (inactive)
CCOC(=O)COc1cc(O)c2c(=O)cc(-c3ccccc3)oc2c1 | – | -1.32% (inactive)
Cn1c(C(=O)Nc2cccc(C(F)(F)F)c2)cc2c(=O)n3ccccc3nc21 | 9.2 µM (active) | –
Fc1ccc(-c2nnc(CSc3nnc(-c4ccc5c(c4)OCO5)o3)o2)cc1 | – | 0.842% (inactive)
Cc1cccc(C)c1NC(=O)CSc1nnc(-c2ccccc2)n1Cc1ccc2c(c1)OCO2 | – | -17.4% (inactive)
Cc1cccc(N2CCN(C(=O)c3cccc(S(=O)(=O)N4CCc5ccccc5C4)c3)CC2C)c1 (stereo not drawn) | 7.31 µM (active) | –
Cn1c(=O)[nH]c(=O)c2c1[nH]c(=S)n2Cc1ccccc1 | – | 26.7% (inactive)
COc1cccc(/C=N\NC(=O)C2=NNC(=O)C2C)c1O (stereo not drawn) | 23.1 µM (active) | –
O=C1OC(C(O)CO)C(O)=C1O (stereo not drawn) | – | -6.15% (inactive)
O=C(CSc1nc2ccccc2c(=O)n1-c1ccccc1F)N1CCOCC1 | – | -4.22% (inactive)

Compound | Potency | activity change, negative = growth inhibition
COCCOC(=O)C1=C(C)NC(=O)NC1c1cc2c(cc1Br)OCO2 (stereo not drawn) | – | -5.22% (inactive)
COc1cccc(Nc2nnc(SCC(=O)N3CC(=O)Nc4ccccc43)s2)c1 | – | -29.2% (inactive)
CCCCCNC(=O)C1c2ccccc2Oc2ccccc21 | – | -20.9% (inactive)
CCc1ccc(N2CC(C(=O)Nc3ccc(S(=O)(=O)Nc4nccs4)cc3)CC2=O)cc1 (stereo not drawn) | – | -3.73% (inactive)
COC(=O)c1ccc(/C=N\n2c(C)nnc2C)cc1 | – | -0.419% (inactive)
COc1ccc(CCN2C(=O)c3[nH]nc(-c4ccccc4O)c3C2c2ccc(C)cc2)cc1OC (stereo not drawn) | 18.4 µM (active) | –
O=C(COc1ccccc1)N1CCc2ccccc2C1 | – | -23% (inactive)
CCCOc1cccc(C(=O)NCCCNC(=O)c2cccnc2)c1 | – | 12.2% (inactive)
CCn1c(CN2C(=O)CSc3ccccc32)n[nH]c1=S | – | -8.13% (inactive)
O=C(CCN1C(=O)c2ccccc2C1=O)NCCCn1ccnc1 | – | -7.45% (inactive)
CCOC(=O)N1CCN(C(=O)c2ccc3nc4cc(Cl)ccc4c(=O)n3c2)CC1 | – | -13.1% (inactive)
CCN(CC)S(=O)(=O)c1ccc(C(=O)N2CCN(C3=NS(=O)(=O)c4ccccc43)CC2)cc1 | – | 9.61% (inactive)
COC(=O)C[n+]1cccc2ccccc21 | – | -21.6% (inactive)
O=C(NCCCN1CCOCC1)c1ccccc1NS(=O)(=O)c1ccc(Br)cc1 | – | -9.57% (inactive)
Cc1cc(OCc2cc(C(=O)NCc3cc(C(C)C)no3)no2)cc(C)c1Cl | – | -12.7% (inactive)
CC(C)c1cc(C(=O)N/N=C/C(Br)=C/c2ccccc2)n[nH]1 | 2.59 µM (active) | –
CC(=O)Nc1cccc(C(=O)OCC(=O)Nc2nnc(-c3ccccc3)o2)c1 | – | 1.04% (inactive)
Cc1cccc(NC(=O)CSC(N)=O)c1C | 18.4 µM (active) | –
Cc1cc(C)cc(NC(=O)CSc2nc(=O)n(CCN3CCOCC3)c3c2CCC3)c1 | – | -14.7% (inactive)
CCN(CC)c1ccc(S(=O)(=O)N2CCOCC2)cc1NC(=O)CSc1cccc[n+]1[O-] | – | -9.38% (inactive)

— PubChem BioAssay AID686978 (National Center for Advancing Translational Sciences (NCATS), 2013)
